In PubChem BioAssay (Tox21):
Where “and” joins values, the source holds several entries; their conditions need not be identical. Equal values may be shown once. Values without a mark were called inactive. Results filed as inconclusive are left out. Entries that show only a call come without a potency. Calls of active or inactive are those of the source. Unless noted, the call rests on the fitted dose curve; in most records, active means well fitted curve in the direction sought with a large enough effect in the repeat runs; inconclusive means weak or mixed curves; inactive means no such curve, though single readings can be large; an effect the other way counts as inactive or inconclusive.

Columns and labels:
[1] = qHTS assay to identify small molecule antagonists of the glucocorticoid receptor (GR) signaling pathway - cell viability counter screen (AID 720693); further: nearly all actives have a fitted effect of over 55% in size
[2] = qHTS assay for identifying genotoxic compounds that show differential cytotoxicity against isogenic chicken DT40 cell lines with known DNA damage response pathways - wild type cell line (AID 743012); further: nearly all actives have a fitted effect of over 60% in size; further: potency means the concentration at half of the fitted maximal effect
Method in brief: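 Cells (DT40 wild type, 300/well) are treated with DMSO-dissolved compounds after a ~0.5 h pre-incubation and kept 40 h at 37 C/5% CO2. Viability is then measured by CellTiter-Glo luminescence following 30 min at room temperature.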

[3] = qHTS assay for identifying genotoxic compounds that show differential cytotoxicity against isogenic chicken DT40 cell lines with known DNA damage response pathways - Rev3 mutant cell line (AID 743014); further: nearly all actives have a fitted effect of over 55% in size; further: potency means the concentration at half of the fitted maximal effect
[4] = qHTS assay for identifying genotoxic compounds that show differential cytotoxicity against isogenic chicken DT40 cell lines with known DNA damage response pathways - Rad54/Ku70 mutant cell line (AID 743015); further: nearly all actives have a fitted effect of over 60% in size; further: potency means the concentration at half of the fitted maximal effect
[5] = qHTS assay to identify small molecule antagonists of the androgen receptor (AR) signaling pathway - cell viability counter screen (AID 743033; further: nearly all actives have a fitted effect of over 45% in size)
[6] = qHTS assay to identify small molecule antagonists of the androgen receptor (AR) signaling pathway using the MDA cell line - cell viability counter screen (AID 743041; further: nearly all actives have a fitted effect of over 45% in size)
Method in brief: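 MDA-kb2 AR-luc cells (MMTV-luciferase, AR/GR responsive) treated with compounds plus R1881 agonist for 16 h at 37C. CellTiter-Fluor added at 15.5 h; fluorescence read after 30 min in the same wells.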

[7] = target: Androgen receptor (Homo sapiens) (UniProt P10275); test: qHTS assay to identify small molecule antagonists of the androgen receptor (AR) signaling pathway (AID 743035; active means well fitted inhibition curve with a large enough effect in the signal ratio in the repeat runs, not every such curve was filed as active; the % refers to the signal ratio)
Method in brief: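 Antagonism is scored as loss of R1881-driven beta-lactamase reporter expression in HEK293 cells carrying the reporter under a UAS element, after 16 h co-treatment at 37C and a 2 h room-temperature FRET substrate read.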

[8] = target: Androgen receptor (Homo sapiens) (UniProt P10275); test: qHTS assay to identify small molecule agonists of the androgen receptor (AR) signaling pathway (AID 743036; active means well fitted activation curve with a large enough effect in the signal ratio in the repeat runs, with a control signal flat, not every such curve was filed as active; the % refers to the signal ratio)
Method in brief: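 Reporter line: GeneBLAzer AR-UAS-bla-GripTite (HEK293). Steps: plate cells, 4 h rest, add compounds, 16 h at 37C, add LiveBLAzer B/G substrate, 2 h at RT, read fluorescence.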

[9] = target: Androgen receptor (Homo sapiens) (UniProt P10275); test: qHTS assay to identify small molecule agonists of the androgen receptor (AR) signaling pathway using the MDA cell line (AID 743040; further: nearly all actives have a fitted effect of over 20% in size)
Method in brief: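 MDA-kb2 breast carcinoma cells carrying MMTV-luciferase (responsive to AR and GR), plated 5 h then treated 16 h with compounds at 37C, 0% CO2. Read-out was ONE-Glo luminescence after 30 min at room temperature.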

[10] = qHTS assay to identify small molecule antagonists of the thyroid receptor (TR) signaling pathway - cell viability counter screen (AID 743064); further: nearly all actives have a fitted effect of over 50% in size; further: potency means the concentration at half of the fitted maximal effect
Method in brief: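 Plate GH3.TRE-Luc cells; incubate 4 h at 37 °C; add compound, then T3 to 1 nM final; incubate 23.5 h; add CellTiter-Fluor; incubate 30 min at 37 °C, 5% CO2; read fluorescence.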

Androgen receptor (Homo sapiens), sequence (P10275 whole entry, looked up): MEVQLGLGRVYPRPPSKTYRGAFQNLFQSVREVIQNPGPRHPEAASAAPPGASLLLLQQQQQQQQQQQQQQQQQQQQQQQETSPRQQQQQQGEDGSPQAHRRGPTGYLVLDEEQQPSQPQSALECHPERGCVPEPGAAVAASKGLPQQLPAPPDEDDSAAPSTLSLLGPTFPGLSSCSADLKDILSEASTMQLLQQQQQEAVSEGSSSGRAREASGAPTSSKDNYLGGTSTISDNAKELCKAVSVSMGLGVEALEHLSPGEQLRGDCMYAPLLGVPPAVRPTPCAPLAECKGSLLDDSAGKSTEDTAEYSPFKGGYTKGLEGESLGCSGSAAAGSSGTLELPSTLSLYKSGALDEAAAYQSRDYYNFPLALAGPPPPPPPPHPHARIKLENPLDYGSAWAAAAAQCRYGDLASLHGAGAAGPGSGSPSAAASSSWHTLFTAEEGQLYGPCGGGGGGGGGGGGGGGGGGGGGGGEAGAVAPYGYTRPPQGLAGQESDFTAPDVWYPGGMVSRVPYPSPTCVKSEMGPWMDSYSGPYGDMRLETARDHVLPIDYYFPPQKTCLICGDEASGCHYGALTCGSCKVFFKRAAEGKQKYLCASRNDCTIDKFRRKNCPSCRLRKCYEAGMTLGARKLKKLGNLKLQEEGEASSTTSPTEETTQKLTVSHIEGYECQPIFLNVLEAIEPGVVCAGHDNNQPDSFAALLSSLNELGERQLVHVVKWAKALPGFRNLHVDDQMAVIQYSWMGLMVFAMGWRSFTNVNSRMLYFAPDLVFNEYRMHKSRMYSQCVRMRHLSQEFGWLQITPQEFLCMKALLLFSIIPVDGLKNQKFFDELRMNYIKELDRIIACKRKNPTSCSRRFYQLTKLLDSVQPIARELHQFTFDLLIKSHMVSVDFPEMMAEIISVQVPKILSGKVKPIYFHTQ

C[N+](C)(C)CCCCCCCCCC[N+](C)(C)C
outcome [1]: inactive
Potency [2]: inactive
Potency [3]: inactive
Potency [4]: inactive
outcome [5]: inactive
Potency [6]: inactive

COCCOC[C@H](CC1(C(=O)NC2CCC(C(=O)O)CC2)CCCC1)C(=O)Oc1ccc2c(c1)CCC2 (stereo not given in full)
outcome [1]: inactive
Potency [2]: inactive
Potency [3]: inactive
Potency [4]: inactive
outcome [5]: inactive
Potency [7]: inactive
outcome [8]: inactive
Potency [9]: inactive
Potency [6]: inactive

N[C@H](C(=O)O)[C@@H](O)c1ccc(O)c(O)c1
outcome [1]: inactive
Potency [2]: 13.3 µM (active)
Potency [3]: 16.8 µM (active)
Potency [4]: 21.1 µM (active)
outcome [5]: inactive
Potency [6]: inactive

CC1CCC(CO)CC1 (stereo not given)
outcome [1]: inactive
Potency [2]: inactive
Potency [3]: inactive
Potency [4]: inactive
outcome [5]: inactive
Potency [7]: inactive
Potency [9]: inactive
Potency [6]: inactive
Potency [10]: inactive

CCCCOCCOC(=O)COc1cc(Cl)c(Cl)cc1Cl
outcome [1]: inactive
Potency [2]: inactive
Potency [3]: inactive
Potency [4]: inactive
outcome [5]: inactive
Potency [7]: inactive
outcome [8]: inactive
Potency [9]: inactive
Potency [6]: inactive
Potency [10]: inactive

CCCCCC(C)N (stereo not given)
outcome [1]: inactive
Potency [2]: inactive
Potency [3]: inactive
Potency [4]: inactive
outcome [5]: inactive
Potency [7]: inactive
Potency [9]: inactive
Potency [6]: inactive
Potency [10]: inactive

CC(=O)N[C@H]1[C@H]([C@H](O)[C@H](O)CO)OC(C(=O)O)=C[C@@H]1N=C(N)N
outcome [1]: inactive
Potency [2]: inactive
Potency [3]: inactive
Potency [4]: inactive
outcome [5]: inactive
Potency [7]: inactive
outcome [8]: inactive
Potency [9]: inactive
Potency [6]: inactive
Potency [10]: inactive

Cc1ccnc(NS(=O)(=O)c2ccc(N)cc2)n1
outcome [1]: inactive
Potency [2]: inactive
Potency [3]: inactive
Potency [4]: inactive
outcome [5]: inactive
Potency [6]: inactive

CCCCCCCC1CCCC1=O (stereo not given)
outcome [1]: inactive
Potency [2]: inactive
Potency [3]: inactive
Potency [4]: inactive
outcome [5]: inactive
Potency [7]: inactive
outcome [8]: inactive
Potency [9]: inactive
Potency [6]: inactive
Potency [10]: inactive

CN(C)C(=O)Oc1ccc[n+](C)c1
outcome [1]: inactive
Potency [2]: inactive
Potency [3]: inactive
Potency [4]: inactive
outcome [5]: inactive
Potency [6]: inactive

CC1OC1C1CCC2(C)OC2C1 (stereo not given)
outcome [1]: inactive
Potency [2]: inactive
Potency [3]: inactive
Potency [4]: inactive
outcome [5]: inactive
Potency [6]: inactive

C1CCC2=NCCCN2CC1
outcome [1]: inactive
Potency [2]: inactive
Potency [3]: inactive
Potency [4]: inactive
outcome [5]: inactive
Potency [6]: inactive

CC1=NS(=O)(=O)c2cc(Cl)ccc2N1
outcome [1]: inactive
Potency [2]: inactive
Potency [3]: inactive
Potency [4]: inactive
outcome [5]: inactive
Potency [6]: inactive

CC(C)C1CCC(O)CC1 (stereo not given)
outcome [1]: inactive
Potency [2]: inactive
Potency [3]: inactive
Potency [4]: inactive
outcome [5]: inactive
Potency [7]: inactive
outcome [8]: inactive
Potency [9]: inactive
Potency [6]: inactive
Potency [10]: inactive

O=CN(CCO)CCO
outcome [1]: inactive
Potency [2]: inactive
Potency [3]: inactive
Potency [4]: inactive
outcome [5]: inactive
Potency [6]: inactive
Potency [10]: inactive

CCCCS(=O)(=O)N[C@@H](Cc1ccc(OCCCCC2CCNCC2)cc1)C(=O)O
outcome [1]: inactive
Potency [2]: inactive
Potency [3]: inactive
Potency [4]: inactive
outcome [5]: inactive
Potency [7]: inactive
Potency [9]: inactive
Potency [6]: inactive
Potency [10]: inactive

CC[N+](CC)(CC)CCOc1cccc(OCC[N+](CC)(CC)CC)c1OCC[N+](CC)(CC)CC
outcome [1]: inactive
Potency [2]: inactive
Potency [3]: inactive
Potency [4]: inactive
outcome [5]: inactive
Potency [7]: inactive
Potency [9]: inactive
Potency [6]: inactive
Potency [10]: inactive

O=C(O)CCSCCC(=O)O
outcome [1]: inactive
Potency [2]: inactive
Potency [3]: inactive
Potency [4]: inactive
outcome [5]: inactive
outcome [8]: inactive
Potency [9]: inactive
Potency [6]: inactive

NS(=O)(=O)Cc1noc2ccccc12
outcome [1]: inactive
Potency [2]: inactive
Potency [3]: inactive
Potency [4]: inactive
outcome [5]: inactive
Potency [7]: inactive
outcome [8]: inactive
Potency [9]: inactive
Potency [6]: inactive
Potency [10]: inactive

CC1(C)OC[C@@H](COC(=O)CCc2ccc(OC[C@@H](O)CNCCNC(=O)N3CCOCC3)cc2)O1
outcome [1]: inactive
Potency [2]: inactive
Potency [3]: inactive
Potency [4]: inactive
outcome [5]: inactive
Potency [7]: inactive
outcome [8]: inactive
Potency [9]: inactive
Potency [6]: inactive
Potency [10]: inactive

CC(=O)O[C@@]12CO[C@@H]1C[C@H](O)[C@@]1(C)C(=O)[C@H](O)C3=C(C)[C@@H](OC(=O)[C@H](O)[C@@H](NC(=O)OC(C)(C)C)c4ccccc4)C[C@@](O)([C@@H](OC(=O)c4ccccc4)[C@H]21)C3(C)C
outcome [1]: inactive
Potency [2]: 0.0017 µM (active)
Potency [3]: 1.7 nM (active) and 1.9 nM (active)
Potency [4]: 0.0027 µM (active)
outcome [5]: inactive
Potency [9]: inactive
Potency [6]: inactive
Potency [10]: 29.8 nM (active) and 106 nM (active)

Cc1ccc(-c2ncc(Cl)cc2-c2ccc(S(C)(=O)=O)cc2)cn1
outcome [1]: inactive
Potency [2]: inactive
Potency [3]: inactive
Potency [4]: inactive
outcome [5]: inactive
Potency [7]: inactive
outcome [8]: inactive
Potency [9]: inactive
Potency [6]: inactive
Potency [10]: inactive

C[N+]1(C)[C@@H]2CC(OC(=O)[C@H](CO)c3ccccc3)C[C@H]1[C@@H]1O[C@@H]12 (stereo not given in full)
outcome [1]: inactive
Potency [2]: inactive
Potency [3]: inactive
Potency [4]: inactive
outcome [5]: inactive
Potency [6]: inactive

CCN(Cc1ccccc1)c1ccccc1
outcome [1]: inactive
Potency [2]: inactive
Potency [3]: inactive
Potency [4]: inactive
outcome [5]: inactive
Potency [7]: inactive
outcome [8]: inactive
Potency [9]: inactive
Potency [6]: inactive

CCCOC(=O)CC
outcome [1]: inactive
Potency [2]: inactive
Potency [3]: inactive
Potency [4]: inactive
outcome [5]: inactive
Potency [7]: inactive
outcome [8]: inactive
Potency [9]: inactive
Potency [6]: inactive
Potency [10]: inactive
